High-throughput results (PubChem)
BAZ2B block: inhibitors of human BAZ2B bromodomain; Q9UIF8; AlphaScreen BAZ2B-H3K14Ac peptide displacement; Potency, µM (doses to about 114 µM), for the others: at the highest dose activity change, negative = inhibition, actives largely listed as inhibitors; actives 4.4% (n = 360,000); AID 504333; further: on the % scale 0 is the no-effect control and ±100 the full control effect; nearly all actives have a fitted effect of over 60% in size
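AlphaScreen displacement of biotin-H3(5-23)K14Ac peptide (50 nM final) from BAZ2B (50 nM final) in PBS pH 7.4, 0.01% Tween-20; complex preformed 30 min RT, then compounds (top 110 uM) 30 min RT, beads 20 min dark.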
HP1b binding inh: blocks HP1-beta chromodomain binding to methylated histone tails; P83916; AlphaScreen HP1-beta / biotin-H3K9me3 peptide binding; Potency, µM (doses to about 114 µM), inactives show top-dose activity change, negative = inhibition, actives largely listed as inhibitors; actives 0.56% (n = 390,000); AID 540317; further: nearly all actives have a fitted effect of over 70% in size
Target sequence (P83916 whole entry, looked up): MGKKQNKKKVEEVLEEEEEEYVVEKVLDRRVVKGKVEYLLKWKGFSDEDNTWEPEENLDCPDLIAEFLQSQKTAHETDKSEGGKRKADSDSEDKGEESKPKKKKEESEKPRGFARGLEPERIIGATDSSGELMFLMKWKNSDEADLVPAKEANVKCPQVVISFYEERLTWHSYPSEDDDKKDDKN
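HP1-beta protein (50 nM final) preincubated 30 min at room temperature with biotinylated H3(1-18)K9me3 peptide (50 nM) in PBS pH 7.4, 0.01% Tween-20, then compound added for 30 min. AlphaScreen streptavidin donor/nickel chelate acceptor beads (10 ug/mL final), 30 min dark, luminescence read.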
JMJD2A Tudor: JMJD2A Tudor domain (human) inhibition; O75164; AlphaScreen JMJD2A-Tudor / H3K4me3 peptide binding; Potency, µM (highest dose often 114 µM), for the others: at the top dose activity change, negative = inhibition, usual class: inhibitors; actives 4.4% (n = 390,000); AID 504339; further: on the % scale 0 is the no-effect control and ±100 the full control effect; nearly all actives have a fitted effect of over 50% in size
Sfp inh: Sfp phosphopantetheinyl transferase inhibition; Q9F4F7; Biochemical Sfp PPTase activity, qHTS; Potency, µM, inactives show largest response in the series, negative = inhibition, usual class: inhibitors; actives 3.5% (n = 310,000); AID 1490;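 further: the enzyme is Sfp with the accession as filed and its product quenches rhodamine fluorescence; 0% = enzyme reaction without inhibitor and -100% = no enzyme wells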
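Reaction rates are the 30-min fluorescence difference (ex 525, em 598 nm) in wells containing 15 nM Sfp, 5 uM rhodamine-CoA and 12.5 uM BHQ-2-YbbR at pH 7.6 with 10 mM MgCl2.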
G9a inh: G9a (human) methyltransferase inhibition. Q96KQ7. G9a H3K9 monomethylation, AlphaScreen, 2 h. Potency, µM (series often up to 102 µM), inactives show at the highest dose activity, negative = inhibition, hits mostly inhibitors. actives 8.8% (n = 350,000). AID 504332; further: on the % scale 0 is the no-effect control and ±100 the full control effect; nearly all actives have a fitted effect of over 75% in size
Target sequence (Q96KQ7 913-1193 limits assumed): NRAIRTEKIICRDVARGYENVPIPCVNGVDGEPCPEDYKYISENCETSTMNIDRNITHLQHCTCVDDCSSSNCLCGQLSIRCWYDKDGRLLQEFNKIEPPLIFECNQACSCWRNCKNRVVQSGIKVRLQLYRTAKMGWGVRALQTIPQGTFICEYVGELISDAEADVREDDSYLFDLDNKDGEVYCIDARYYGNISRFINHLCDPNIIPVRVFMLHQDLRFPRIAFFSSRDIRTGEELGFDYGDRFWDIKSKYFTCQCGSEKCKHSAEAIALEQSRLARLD
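Quantitative HTS format: methyltransferase activity on a biotin-tagged H3K9 peptide is measured by AlphaScreen, using a rabbit anti-monomethyl-H3K9 antibody with streptavidin donor and anti-IgG acceptor beads. Final levels are 20 nM enzyme, 500 nM peptide, 20 uM SAM; 2 h RT.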
Active calls of the source: *; ! = a repeat was not active; [ ] = remark or other dose. Hits are enriched below; roughly 12% of the tested compounds scored in any of these assays. The call rests on the fitted dose curve; in most records, active means well fitted curve in the direction sought with a large enough effect; inconclusive means small, poorly fitted or top-dose-only effect, or another doubt; inactive means no such curve, though single readings can be large; an effect the other way counts as inactive or inconclusive. Potency means the concentration at half of the fitted maximal effect.

Screening CC1(C)N(O)CC(c2cccs2)=[N+]1[O-] returned BAZ2B block 50µM*, HP1b binding inh -23%, JMJD2A Tudor 28µM*, Sfp inh 7% and G9a inh -36%[12.7 µM].
`CCN(C(=O)C1CC1)C1CCS(=O)(=O)C1` (centres undefined) gave BAZ2B block inconclusive, HP1b binding inh 15%, JMJD2A Tudor -19% and G9a inh -4%.
Screening CCC(C)N(C)C1CCN(C(=S)Nc2cccc(OC)c2)CC1 (centres undefined) returned BAZ2B block 10%, HP1b binding inh 34%, JMJD2A Tudor 8%, Sfp inh -1% and G9a inh inconclusive.
COc1cccc(CN2CCNC(=O)C2CC(=O)NCC2CCOCC2)c1 (centres undefined) was read as BAZ2B block 0%, HP1b binding inh 40%, JMJD2A Tudor -12%, Sfp inh 1% and G9a inh 50µM*.
`CCOC(=O)/C(C#N)=C/NC(=O)NC(C)(C)C` gave BAZ2B block 3%, HP1b binding inh 9%, JMJD2A Tudor -8%, Sfp inh 13% and G9a inh 5%[59 µM].
CC(=O)c1cc2c(cc1N/C(=N/S(=O)(=O)c1ccc(C)cc1)c1ccc(Cl)cc1)OCO2 was read as BAZ2B block -23%, HP1b binding inh 9%, JMJD2A Tudor -4%, Sfp inh 35% and G9a inh -2%[59 µM].
Screening Cc1ccc(NC(=O)COC(=O)c2nn(C)cc2Cl)cc1 returned BAZ2B block -6%, HP1b binding inh -13%, JMJD2A Tudor -15%, Sfp inh 17% and G9a inh 4%.
`O=C(NCc1ccc(F)cc1)C(=O)NCC1CCCN1S(=O)(=O)c1ccccc1` (centres undefined) gave BAZ2B block 4%, HP1b binding inh 3%, JMJD2A Tudor -18% and G9a inh -11%.
Clc1cc(Br)ccc1OCCCn1ccnc1 was read as BAZ2B block 50µM*, HP1b binding inh inconclusive, JMJD2A Tudor 22µM*, Sfp inh -13% and G9a inh inconclusive.
For Cc1cc(C)n2nc(CCc3nc4nc(C)cc(C)n4n3)nc2n1 the results were BAZ2B block -5%, Sfp inh 9% and G9a inh -5%.
For Cc1c(-c2cc(C(=O)O)c3ccccc3n2)cnn1C the results were BAZ2B block -39%, HP1b binding inh 32%, JMJD2A Tudor -12%, Sfp inh 13% and G9a inh 45µM*.
For Cc1ccc(C)c(S(=O)(=O)Nc2ccc3oc(C)c(C(=O)O)c3c2)c1 the results were BAZ2B block 50µM*, HP1b binding inh 50µM*, JMJD2A Tudor 50µM*, Sfp inh -12% and G9a inh 40µM*.
For COc1ccc(CCNC(=O)C(C(=O)c2ccccc2)n2cc(Cl)ccc2=O)cc1OC (centres undefined) the results were BAZ2B block 9%, HP1b binding inh 41%, JMJD2A Tudor -3%, Sfp inh 13% and G9a inh 50µM*.
Screening CSc1ccc2c(c1)C(N1CCN(C)CC1)Cc1ccccc1S2 (centres undefined) returned BAZ2B block inconclusive, HP1b binding inh -33%, JMJD2A Tudor 63µM*, Sfp inh -20% and G9a inh 18µM*!.
OCCNCc1cc(Br)ccc1OCc1ccc(Cl)cc1Cl was read as BAZ2B block 8%, HP1b binding inh 16%, JMJD2A Tudor inconclusive, Sfp inh 0% and G9a inh 8%[59 µM].
For O=C(COc1ccccc1)NC1C(=O)N2C(C(=O)O)=C(Cl)CSC12 (centres undefined) the results were BAZ2B block 79µM*, HP1b binding inh 0%, JMJD2A Tudor 79µM*, Sfp inh -18% and G9a inh 35µM*.
Cc1[nH][nH]c(=O)c1C(c1ccc(-c2ccc(C(=O)O)cc2)o1)c1c(C)[nH][nH]c1=O was read as BAZ2B block 56µM*, HP1b binding inh inconclusive, JMJD2A Tudor -32%, Sfp inh -88% and G9a inh 3.5µM*.
Screening C=C(NC(C)=O)c1c(F)cccc1F returned BAZ2B block 4%, HP1b binding inh 58%, JMJD2A Tudor -11% and G9a inh 4%[2.33 µM].
`O=C(NCCc1ccccc1)C(=O)NC1CCCCC1` gave BAZ2B block -4%, HP1b binding inh 53%, JMJD2A Tudor -12%, Sfp inh 23% and G9a inh 3%[12.7 µM].
C=C(CN(C)C)C(=O)c1ccc(OC2OC(COC(C)=O)C(OC(C)=O)C(OC(C)=O)C2OC(C)=O)cc1 (centres undefined) was read as HP1b binding inh 56µM* and JMJD2A Tudor 89µM*.
CSc1nc(-c2cccs2)c(C#N)c(=O)[nH]1 was read as BAZ2B block -20%, HP1b binding inh 0%, JMJD2A Tudor -6%, Sfp inh 0% and G9a inh 45µM*.
`COC(=O)C1Cc2c([nH]c3ccccc23)C(C)N1` (centres undefined) gave BAZ2B block -5%, HP1b binding inh 5%, JMJD2A Tudor inconclusive, Sfp inh 9% and G9a inh 20µM*.
`COc1ccc(-c2cc(C(F)(F)F)c(C#N)c(SCC(=O)Nc3ccccc3F)n2)cc1` gave BAZ2B block 13%, HP1b binding inh 42%, JMJD2A Tudor 8% and G9a inh 23%[59 µM].
`CCCNC(=O)CN1CCC(c2nc3ccccc3[nH]2)CC1` gave BAZ2B block -8%, HP1b binding inh 30%, JMJD2A Tudor -11% and Sfp inh 8%.
CC(=O)c1c(C)[nH]c(C(=O)OCC(=O)N2CCN(S(=O)(=O)c3ccc(C)cc3)CC2)c1C was read as BAZ2B block 50µM*, HP1b binding inh 5%, JMJD2A Tudor -11% and G9a inh 1%[12.7 µM].
Screening Cc1ccc(CCNC(=O)C2CCCN(C(=O)c3cc4sccc4n3C)C2)cc1 (centres undefined) returned BAZ2B block -7%, HP1b binding inh -8%, JMJD2A Tudor -36%, Sfp inh 11% and G9a inh 14%[12.7 µM].
CCCCCCOc1ccc(C(=O)NCCCn2ccnc2)cc1 was read as BAZ2B block -39%, HP1b binding inh 1%, JMJD2A Tudor -34%, Sfp inh 16% and G9a inh -39%.
`CCSc1cc(C2C(C(=O)OC)=C(C)NC3=C2C(=O)CCC3)c(C)o1` (centres undefined) gave BAZ2B block inconclusive, HP1b binding inh inconclusive, JMJD2A Tudor inconclusive, Sfp inh -19% and G9a inh 7.1µM*.
For COc1ccc2nc(Nc3sc4c(c3C(N)=O)CCCC4)sc2c1 the results were BAZ2B block inconclusive, HP1b binding inh 22µM*, JMJD2A Tudor inconclusive, Sfp inh 45µM* and G9a inh 3.2µM*.
`Cn1cccc1CC(=O)NNC(=S)NC(=O)c1ccccc1Br` gave BAZ2B block 0%, HP1b binding inh -5%, JMJD2A Tudor -22%, Sfp inh 27% and G9a inh 18µM*.
